The supplement of paper PMC6555819

Experiments:
Assay in all cases: PBM binding z-score (relative to random genomic background probes); higher = stronger binding; sequences stand for … in GC…GCGATTGACAGCGTAGAATGAAGG
[1] = test system: FXR:RXRa (NR concentration 270 nM, RXRa partner concentration 90 nM)
Procedure, shortened: (§1)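 The probes on custom Agilent 4×180K protein-binding microarrays were double-stranded, with 34-nt variable regions bearing direct-repeat seeds, single-nucleotide variants, half-site ablations and random human genomic background sequences. Incubation lasted 1 h with ligand-free nuclear receptor dimers in PBS pH 7.4, 2% milk, 0.02% Triton X-100, 1 mM DTT, 0.2 mg/mL BSA and 0.4 mg/ml salmon testes DNA. Antibodies against each partner (one per run) detected bound dimers, and fluorescence scans were regression-normalized. Binding z-scores take the random background probes as reference.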

[2] = test system: LXRa:RXRa (NR concentration 270 nM, RXRa partner concentration 90 nM)
Procedure, shortened: as §1

[3] = test system: LXRa homodimer (NR concentration 270 nM)
Procedure, shortened: as §1

[4] = test system: LXRb:RXRa (NR concentration 270 nM, RXRa partner concentration 90 nM)
Procedure, shortened: as §1

[5] = test system: LXRb homodimer (NR concentration 270 nM)
Procedure, shortened: as §1

[6] = test system: PPARa:RXRa (NR concentration 270 nM, RXRa partner concentration 90 nM)
Procedure, shortened: as §1

[7] = test system: PPARg:RXRa (NR concentration 180 nM, RXRa partner concentration 90 nM)
Procedure, shortened: as §1

[8] = test system: PPARg:RXRa 270nM:90nM, anti-RXR (NR concentration 270 nM, RXRa partner concentration 90 nM)
Procedure, shortened: as §1

[9] = test system: PPARg:RXRa 30nM:10nM, anti-RXR (NR concentration 30 nM, RXRa partner concentration 10 nM)
Procedure, shortened: as §1

[10] = test system: PPARg:RXRa 90nM:30nM, anti-RXR (NR concentration 90 nM, RXRa partner concentration 30 nM)
Procedure, shortened: as §1

[11] = test system: PPARg:RXRa DBDmut IVT, anti-RXR (DBD mutation: RXRa K156A/R161A, NR concentration 270 nM, RXRa partner concentration 90 nM)
Procedure, shortened: as §1

[12] = test system: PPARg:RXRa IVT, anti-PPARg (NR concentration 270 nM, RXRa partner concentration 90 nM)
Procedure, shortened: as §1

[13] = test system: PPARg DBDmut:RXRa IVT, anti-PPARg (DBD mutation: PPARg1 K132A/R137A, NR concentration 270 nM, RXRa partner concentration 90 nM)
Procedure, shortened: as §1

[14] = test system: PPARg DBDmut IVT, anti-PPARg (DBD mutation: PPARg1 K132A/R137A, NR concentration 270 nM)
Procedure, shortened: as §1

[15] = test system: PPARg homodimer (NR concentration 180 nM)
Procedure, shortened: as §1

[16] = test system: PXR:RXRa (NR concentration 270 nM, RXRa partner concentration 90 nM)
Procedure, shortened: as §1

[17] = test system: PXR homodimer (NR concentration 270 nM)
Procedure, shortened: as §1

[18] = test system: RARa:RXR (NR concentration 270 nM, RXRa partner concentration 90 nM)
Procedure, shortened: as §1

[19] = test system: RARa homodimer (NR concentration 270 nM)
Procedure, shortened: as §1

[20] = test system: RARb:RXRa (NR concentration 270 nM, RXRa partner concentration 90 nM)
Procedure, shortened: as §1

| Sequence | PBM binding z-score [1] | PBM binding z-score [2] | PBM binding z-score [3] | PBM binding z-score [4] | PBM binding z-score [5] | PBM binding z-score [6] | PBM binding z-score [7] | PBM binding z-score [8] | PBM binding z-score [9] | PBM binding z-score [10] | PBM binding z-score [11] | PBM binding z-score [12] | PBM binding z-score [13] | PBM binding z-score [14] | PBM binding z-score [15] | PBM binding z-score [16] | PBM binding z-score [17] | PBM binding z-score [18] | PBM binding z-score [19] | PBM binding z-score [20] |
| --- | --- | --- | --- | --- | --- | --- | --- | --- | --- | --- | --- | --- | --- | --- | --- | --- | --- | --- | --- | --- |
| TCTCGGAGGACACAAAAGGTCAGAGCTCGACATC | 2.8 | 4.16 | 2.83 | 3.27 | 0.142 | 3.53 | 1.51 | 2.66 | 2.44 | 2.62 | 1.53 | 1.65 | -0.0324 | -0.692 | 3.51 | 3.82 | 0.682 | 4.29 | 1.33 | 4.08 |
| ACAGACAGCTGATGAAGGTAACTCAGGCTATCAT | -0.294 | -0.43 | -0.191 | -0.692 | -0.451 | -0.305 | 0.649 | -0.383 | -0.233 | 0.0374 | -0.796 | -0.158 | 0.246 | 0.14 | 0.00151 | -0.216 | -0.158 | 0.0124 | 0.287 | -0.232 |
| CGTCCAAGGTCAGCAGGTCAGTCAAAGCGACGTG | 5.86 | 4.15 | 0.724 | 3.27 | -0.456 | 4.84 | 4.14 | 4.59 | 0.878 | 3.11 | 2.82 | 3.69 | 0.0784 | -0.246 | 3.64 | 3.71 | 0.514 | 4.81 | 0.95 | 5.08 |
| TCTATTTGTTGATTAGGGCAACCGAAACAGCGGA | 0.7 | 0.785 | 0.435 | 0.575 | 1.08 | 0.93 | 0.259 | 2.04 | 3.98 | 2.81 | 1.93 | 1.79 | 1.53 | 1.99 | 1.59 | 0.675 | 0.358 | 0.837 | 1.13 | 1.09 |
| CCTAGTTGGTCAGGAGGTCACACAACGGATATGA | 3.71 | 3.52 | 1.69 | 3.53 | 0.623 | 4.25 | 3.47 | 4.16 | 1.47 | 3.3 | 1.95 | 3.66 | 0.747 | 0.329 | 3.64 | 4.16 | 1.53 | 4.94 | 2.05 | 3.63 |
| CCTAGCAGGCCAATCTGGGTCACTCAGGGCTTGA | 0.175 | 0.973 | -0.637 | 0.336 | -1.06 | 2.61 | 1.81 | 2.15 | -0.232 | 1.52 | 3.91 | 4.83 | 0.915 | -1.07 | 0.808 | 0.386 | -0.579 | 1.64 | -0.57 | 1.35 |
| TTACCAAGGTTAGCTGAGGTCGTTGATCCAACTC | 2.11 | 4.83 | 0.313 | 2.51 | -0.743 | 2.24 | -0.0441 | 0.6 | 0.0802 | 0.486 | 0.191 | 0.594 | -0.413 | -0.849 | 0.103 | 5.71 | 1.46 | 2.83 | -0.023 | 2.1 |
| CCTACTGGGCCTAGGTCATTGATCAGTCAAAGCA | 0.983 | 1.42 | 0.403 | 1.31 | -0.469 | 1.77 | 0.62 | 1.47 | -0.181 | 1.03 | -0.391 | 1.13 | -1.99 | -1.42 | 1.21 | 0.949 | -0.0903 | 1.57 | -0.574 | 1.94 |
| TCACATAGGTAATACAGGTGAAAGTCGGCATCTA | 0.672 | 0.976 | 0.424 | 0.83 | 0.142 | 1.66 | 1.04 | 2.47 | 3.63 | 3.03 | 2.54 | 1.8 | 1.44 | 0.888 | 0.824 | 0.746 | 0.212 | 1.26 | 0.821 | 0.68 |
| TCGAGTAGGTTACTCGGGGCATTCAGCCAACATA | 0.333 | 0.921 | -0.382 | 0.814 | -0.722 | 1.13 | 0.392 | 1.33 | 1.41 | 0.94 | 3.23 | 2.79 | -0.543 | -0.378 | -0.112 | 0.641 | -0.427 | 0.651 | -1.03 | 0.57 |
| TGTAAAAGTTCAAAGGTAACGTAAGTATCCACAC | 6.54 | 6.21 | 4.26 | 4.37 | 1.88 | 5.54 | 6.22 | 6.14 | 3.76 | 5.5 | 0.163 | 2.72 | 1.6 | 1.19 | 2.18 | 5.02 | 2.34 | 5.42 | 1.74 | 4.85 |
| TCGCGTAGGTTACCAATGGGGCATTCAGCTTTCT | -0.205 | 1.54 | -0.559 | 1.01 | -0.67 | 0.898 | -0.342 | 0.743 | 1.41 | 0.958 | 1.28 | 0.245 | -1.11 | -0.793 | -0.721 | 0.0701 | -1.03 | 0.355 | -1.2 | 1.05 |
| CATACAGGGTCAGCTAAGCCAGAGTAGGGACGGC | 4.23 | 2.89 | 0.0357 | 2.17 | 0.175 | 4.39 | 3.57 | 2.87 | 0.539 | 1.9 | 1.39 | 2.48 | 1.15 | 0.523 | 1.5 | 2.16 | -0.442 | 3.02 | 0.0387 | 3.9 |
| CCTAGTTGGTGAGGAGGTCACACACCGGATATGA | 2.72 | 3.07 | 1.61 | 3.19 | 0.489 | 3.86 | 2.06 | 3.07 | 1.4 | 2.31 | 0.486 | 2.56 | 0.735 | 0.147 | 3.46 | 3.86 | 1.61 | 4.11 | 1.97 | 3.1 |
| TCTTGTAGATCAATAGAGGCTAAGAAAGTGCGCT | 0.509 | 0.411 | -0.573 | 0.151 | -0.421 | 0.411 | -0.238 | 0.977 | 2.4 | 1.84 | 1.51 | 0.473 | 0.414 | 0.266 | 0.0391 | 0.573 | 0.17 | 0.468 | -0.133 | 0.203 |
| GCTATTAGTTGAAAAGGCAACCGAATGATTCTCG | -0.25 | -0.013 | -0.222 | -0.163 | -0.383 | 0.216 | 0.532 | 1.07 | 0.168 | 0.651 | -0.116 | -0.52 | 0.324 | 0.295 | 1.02 | -0.0791 | 0.363 | 0.226 | 0.557 | 0.109 |
| CCTGCTAGGTCAATGGTCCGCTAAAGCAGCTCGC | 2.77 | 2.19 | -0.135 | 1.19 | -0.102 | 2.6 | 2.12 | 2.94 | 0.46 | 1.87 | 4.03 | 3.49 | -0.758 | -0.248 | 0.967 | 0.521 | -0.206 | 1.27 | -0.566 | 3.68 |
| TCTTGTAGATCAACAGGAGGGTAAGAAAGATCGA | 0.289 | 0.24 | -0.818 | 0.0772 | -0.238 | 0.374 | -0.102 | 1.06 | 2.25 | 1.7 | 1.73 | 0.871 | 0.452 | 0.0976 | -0.361 | 0.00133 | -0.381 | -0.112 | 0.0256 | 0.107 |
